This is an account of results in paper PMC4336329 (PLoS ONE, 2015).

About 14,000 (4.5%) of roughly 310,000 compounds showed an effect of 50% or more. The effect is printed as a negative number. The entries come from a sample that favours strong results as a whole.
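Also: peak tail current of the secondary pulse compared with the same well before compound.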

Chain of human ether-à-go-go-related gene (hERG) potassium channel (Q12809 whole entry, looked up): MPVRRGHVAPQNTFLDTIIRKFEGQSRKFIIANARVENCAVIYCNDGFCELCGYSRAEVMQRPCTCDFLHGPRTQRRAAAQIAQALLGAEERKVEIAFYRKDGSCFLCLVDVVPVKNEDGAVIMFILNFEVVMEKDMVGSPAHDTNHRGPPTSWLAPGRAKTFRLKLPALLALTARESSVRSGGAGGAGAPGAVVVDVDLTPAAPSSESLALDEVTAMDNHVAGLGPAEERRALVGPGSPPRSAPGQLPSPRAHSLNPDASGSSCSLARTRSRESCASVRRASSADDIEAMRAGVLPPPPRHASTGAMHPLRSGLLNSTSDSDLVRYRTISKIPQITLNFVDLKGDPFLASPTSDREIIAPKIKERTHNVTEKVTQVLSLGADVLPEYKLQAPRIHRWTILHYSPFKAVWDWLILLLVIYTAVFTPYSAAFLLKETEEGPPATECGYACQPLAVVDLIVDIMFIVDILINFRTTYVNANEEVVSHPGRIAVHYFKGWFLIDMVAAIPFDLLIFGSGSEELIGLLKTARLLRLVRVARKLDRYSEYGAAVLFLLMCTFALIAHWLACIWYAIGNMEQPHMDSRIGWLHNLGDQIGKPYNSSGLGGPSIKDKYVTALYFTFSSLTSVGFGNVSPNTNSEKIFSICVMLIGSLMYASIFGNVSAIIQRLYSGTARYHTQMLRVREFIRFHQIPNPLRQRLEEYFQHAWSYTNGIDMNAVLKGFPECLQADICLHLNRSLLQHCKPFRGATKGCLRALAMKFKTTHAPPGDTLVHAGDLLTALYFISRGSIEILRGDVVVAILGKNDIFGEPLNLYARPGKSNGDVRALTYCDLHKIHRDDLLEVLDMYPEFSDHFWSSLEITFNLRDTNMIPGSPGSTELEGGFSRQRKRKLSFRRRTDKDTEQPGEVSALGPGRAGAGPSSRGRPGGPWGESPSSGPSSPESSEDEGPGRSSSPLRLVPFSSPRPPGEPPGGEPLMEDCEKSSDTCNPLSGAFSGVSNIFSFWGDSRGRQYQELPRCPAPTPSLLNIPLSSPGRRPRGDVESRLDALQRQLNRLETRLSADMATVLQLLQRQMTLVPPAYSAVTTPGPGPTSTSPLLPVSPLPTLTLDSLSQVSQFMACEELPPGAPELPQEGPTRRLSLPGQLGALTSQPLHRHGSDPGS

The assay has as its target human ether-à-go-go-related gene (hERG) potassium channel (human, UniProt Q12809). The experiment in a line: primary screen, population patch clamp on CHO cells stably expressing hERG; higher = less effect of the substance.
As to `CC(C)(C)C(=O)NCCc1nc2ccccc2n1CC(=O)c1ccc(Cl)cc1`, the “hERG current change (%, negative = inhibition) at 10uM” value stood at -33.2%.
Under `Cc1cc(C)n(-c2nc3c(c(=O)[nH]c(=O)n3C)n2CC(O)COc2ccccc2C)n1` (stereo not shown) stands -31.9%; under `O=[N+]([O-])c1ccc(-c2ccccc2)c([As](=O)(O)O)c1`, 11.9%; under `CCC(N=c1cc(-c2ccc(OC)cc2)oc2ccc(C)cc12)C(=O)O` (stereo not shown), -74.4%.
With `C/C(=N/O)c1ccc2c(c1)OCCOCCOc1cc(/C(C)=N/O)ccc1OCCOCCO2`, the “hERG current change (%, negative = inhibition) at 10uM” value is -77.3%.
Under `Cc1nc2ccccn2c1CN(C)C(=O)C1CCC(=O)N(Cc2cccc(F)c2)C1` (stereo not shown) stands -80.2%; under `Cn1c(=O)c(=O)n(C)c2cc(S(=O)(=O)N3CCC(Cc4ccccc4)CC3)ccc21`, -10.9%; under `O=C(C1CCCN1S(=O)(=O)c1cccc2nsnc12)N1CCCCCC1` (stereo not shown), 7.97%.
Next, `CN(C)/C=C(\C#N)S(=O)(=O)c1ccccc1`: 9.4%; `O=C(Cc1ccccc1)Nc1cccc(S(=O)(=O)N2CCCCCC2)c1`: -49.1%.
Next, `Cn1nc(C(=O)NCCCN2CCCCC2)c2c1-c1ccccc1S(=O)(=O)C2`: -0.878%.
`COc1ccc(C2C=C(c3ccccc3)Nc3nc(CCCO)nn32)cc1` (stereo not shown): the “hERG current change (%, negative = inhibition) at 10uM” value is on record as -51.8%.
Under `CCC(C)(C(=O)NC1CCCCC1)N(C(=O)CNC(=O)c1ccccc1)c1c(C)n(C)n(-c2ccccc2)c1=O` (stereo not shown) stands 10.1%; under `O=C(CCC1CCCCC1)NCc1ccccn1`, -10.8%; under `COc1cc2[nH]c3c(=O)n(CCN(C(C)C)C(C)C)cnc3c2cc1OC`, -13.3%.
Under `COc1ccc(C(=O)C2CCCN(Cc3cccn3-c3ccccn3)C2)c(C)c1` (stereo not shown) stands -78.9%; under `CN(C)CCn1c(=O)n(-c2ccc(F)cc2)c(=O)c2c3c(sc21)CCCCC3`, -18.6%.
Under `Cc1ccc(C(=O)Nc2ccc(N3CCN(S(C)(=O)=O)CC3)cc2)cc1` stands 4.23%; under `O=C(Nc1ccnn1C1CCN(Cc2ccn[nH]2)CC1)c1ccccc1`, -18.2%; under `CCOC(=O)c1[nH]cnc1C(=O)Nc1ccccc1OC`, -2.79%.
With `CN1CCN(CCNC(=O)Nc2ccc([N+](=O)[O-])cc2)CC1`, the “hERG current change (%, negative = inhibition) at 10uM” value was -25.7%.
Next, `Cc1ccc(C(=O)N/C(=C/c2cccc([N+](=O)[O-])c2)C(=O)NCC2CCCO2)cc1` (stereo not shown): -68.4%; `Cc1oc(-c2cccc3ccccc23)nc1CN1CCC[C@H]1CO`: -12.2%.
Next, `COc1ccc(-c2cc(=O)oc3cc(OCC(=O)N4C[C@H]5C[C@@H](C4)c4cccc(=O)n4C5)ccc23)cc1`: -53.5%; `CCc1cc2c(SCC(=O)N(C)C3CCS(=O)(=O)C3)ncnc2s1` (stereo not shown): -20.1%; `CC1=CC=CC2=NC(=O)CC(C)(C(=O)N(CC(=O)NC3CCCC3)c3ccc(F)cc3)N12` (stereo not shown): 11.1%.
Under `CCN(c1ccc(NC(=O)CSCc2c(C)noc2C)cc1)C(C)C` stands -7.72%; under `CCOC(=O)CCNC(=O)N1CCCC(N(C)CCc2ccccc2)C1` (stereo not shown), -49.4%.
With `Cn1cnc(S(=O)(=O)N2CCN(C(c3ccc(F)cc3)c3ccc(F)cc3)CC2)c1`, the “hERG current change (%, negative = inhibition) at 10uM” value is -7.05%.
Under `CN(CC(=O)Nc1cccc2ccccc12)C(=O)/C=C/c1cccs1` stands -10.7%; under `O=C(Nc1ccccc1)C(c1ccccc1)c1ccccc1`, 15.1%; under `CC1CCCN(C(=O)CSc2nnc(-c3cccnc3)n2C2CCCCC2)C1` (stereo not shown), -13.4%.
Under `Cc1cc(-c2ccccc2)cc(C)[n+]1Cc1ccccc1.[O-][Cl+3]([O-])([O-])[O-]` stands 5.38%; under `CCCNC(=O)NC(=O)CSc1ncc(C(F)(F)F)cc1Cl`, 12.6%; under `CC1=C(C(=O)OCc2ccccc2)C(c2ccsc2)NC(=O)N1C` (stereo not shown), -37.7%.
Consider `CC(C)(C)NC(=S)NNC(=O)c1ccncc1`, for which the “hERG current change (%, negative = inhibition) at 10uM” value is recorded as 15.4%.
Under `O=C(CSc1nnc(-c2cccnc2)n1Cc1ccccc1)NCc1ccccc1` stands -14.1%; under `COc1ccccc1CNCc1cc(OC)c(OC)cc1OC`, -10.3%; under `CC[N+](CC)(CC#Cc1ccccc1)CC#Cc1ccccc1.[Br-]`, -69.8%.
Under `O=C(Nc1cc(S(=O)(=O)N2CCOCC2)ccc1N1CCOCC1)c1ccc(S(=O)(=O)N2CCCCC2)cc1` stands -1.72%.
Next, `CNc1ccccc1C(=O)OCC(=O)N(CCOC)c1c(N)n(CC(C)C)c(=O)[nH]c1=O`: 9.81%; `Nc1ncnc2c1ncn2C1OC(CO)C(O)C1O` (stereo not shown): 35.7%; `Cc1ccc(-n2cc(CN(C)CCc3cn[nH]c3)c(-c3cccc(C)c3)n2)cc1`: -68%.
